Measurements reported in the supplement of paper PMC12494721.
Structures can show the parent of a compound that is named as a salt. Unmarked numbers belong to inactive results.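 The calls were made as follows: for the amine columns active = adjusted P below 0.05 in both replicates with a change the same way and a mean fold change under 0.8 or over 1.25; inactive = the rest.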

What follows are molecules tested on Clostridium sporogenes DSM 1664 (assay: fold change of Tryptamine concentration vs plate DMSO controls (fold change (ratio)); higher = more amine produced, active = hit call of the paper (significant change in both replicates, either direction)). Conditions: incubation time: 27 h, anaerobic, 37 °C.
In short: (§1)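 Amine values are fold changes relative to DMSO-only wells on the same plate. They derive from 27 h, 37 °C anaerobic mGAM cultures of four gut bacterial strains in 80 µL wells, dosed at 20 µM final, or 50 µM final for sweeteners. Extraction of the whole culture, LC–triple-quadrupole MS in dynamic MRM mode, external calibration curves and within-batch drift correction were used, with 2 biological replicates averaged.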

| Structure (SMILES) | fold change of Tryptamine concentration |
| --- | --- |
| CC(C)CN(C[C@@H](O)[C@H](Cc1ccccc1)NC(=O)O[C@H]1CO[C@H]2OCC[C@H]21)S(=O)(=O)c1ccc(N)cc1 [Darunavir] (20 µM) | 1.01 |
| CN1CCc2cccc3c2[C@H]1Cc1ccc(O)c(O)c1-3 [R(-) Apomorphine hydrochloride hemihydrate] (20 µM) | 0.988 |
| CC(=O)OCC(=O)[C@@]1(O)[C@H](C)C[C@H]2[C@@H]3CCC4=CC(=O)C=C[C@]4(C)[C@@]3(F)[C@@H](O)C[C@@]21C [Dexamethasone acetate] (20 µM) | 1.06 |
| CN(C)CCC(c1ccc(Br)cc1)c1ccccn1 (centres undefined) [Brompheniramine maleate] (20 µM) | 1.2 |
| C#C[C@]1(O)CC[C@H]2[C@@H]3CCC4=C(CCC(=O)C4)[C@H]3CC[C@@]21C [Norethynodrel] (20 µM) | 0.936 |
| CN1CCN(CCCN2c3ccccc3Sc3ccc(S(=O)(=O)N(C)C)cc32)CC1 [Thioproperazine dimesylate] (20 µM) | 1.03 |
| CCN1/C(=C/C=C/C=C/c2sc3ccccc3[n+]2CC)Sc2ccccc21 [Dithiazanine iodide] (20 µM) | 0.849 |
| O=C(O)/C=C/c1ccc(Cn2ccnc2)cc1 [Ozagrel hydrochloride] (20 µM) | 1.01 |
| C=CCOc1ccc(CC(=O)O)cc1Cl [Alclofenac] (20 µM) | 1.05 |
| CCCCc1nc(Cl)c(CO)n1Cc1ccc(-c2ccccc2-c2nnn[nH]2)cc1 [Losartan] (20 µM) | 0.975 |

The molecules below were run on Ruminococcus gnavus DSM 108212 in the same assay as above. Conditions: incubation time: 27 h, anaerobic, 37 °C.
In short: as §1

| Structure (SMILES) | fold change of Tryptamine concentration |
| --- | --- |
| CC(C)COCC(CN(Cc1ccccc1)c1ccccc1)N1CCCC1 (centres undefined) [Bepridil hydrochloride] (20 µM) | 0.743 (active) |
| C[C@@H]1C[C@H]2[C@@H]3CCC4=CC(=O)C=C[C@]4(C)[C@@]3(Cl)[C@@H](O)C[C@]2(C)[C@@]1(OC(=O)c1ccco1)C(=O)CCl [Mometasone furoate] (20 µM) | 0.889 |
| c1ccc(-c2ccc(C(c3ccccc3)n3ccnc3)cc2)cc1 (centres undefined) [Bifonazole] (20 µM) | 0.82 |
| Cc1ncc([N+](=O)[O-])n1CC(C)O (centres undefined) [Secnidazole] (20 µM) | 0.041 (active) |
| CC(=O)[C@H]1CC[C@H]2[C@@H]3C[C@H](C)C4=CC(=O)CC[C@]4(C)[C@H]3[C@@H](O)C[C@]12C [Medrysone] (20 µM) | 1.01 |
| Cc1ccc(C(=O)c2ccc(CC(=O)O)n2C)cc1 [Tolmetin sodium salt dihydrate] (20 µM) | 0.958 |
| COCCOC(=O)C1=C(C)NC(C)=C(C(=O)OC(C)C)C1c1cccc([N+](=O)[O-])c1 (centres undefined) [Nimodipine] (20 µM) | 0.909 |
| CCCCCCCCCCCCCCCCCCCCCC(=O)Nc1ccn([C@@H]2O[C@H](CO)[C@@H](O)[C@@H]2O)c(=O)n1 [Enocitabine] (20 µM) | 0.913 |
| CCN(CCCc1ccccc1)CCCc1ccccc1 [Alverine citrate salt] (20 µM) | 0.74 (active) |
| CN(C)CCCC1(c2ccc(F)cc2)OCc2cc(C#N)ccc21 (centres undefined) [Citalopram hydrobromide] (20 µM) | 0.845 |
| O=C1Nc2ccc(Cl)cc2[C@@](C#CC2CC2)(C(F)(F)F)O1 [Efavirenz] (20 µM) | 0.936 |
| O=C1NS(=O)(=O)c2ccccc21 [Saccharin] (50 µM) | 1 |
| O=C(O)CCCC[C@@H]1SC[C@@H]2NC(=O)N[C@@H]21 [Biotin] (20 µM) | 1.03 |
| CC(C)(C(=O)O)c1ccc(C(O)CCCN2CCC(C(O)(c3ccccc3)c3ccccc3)CC2)cc1 (centres undefined) [Fexofenadine hydrochloride] (20 µM) | 0.978 |
| CC(C)[C@H]1CC[C@H](C(=O)N[C@H](Cc2ccccc2)C(=O)O)CC1 [Nateglinide] (20 µM) | 1.02 |
| COc1ccc(CNc2nc(N3CCC[C@H]3CO)ncc2C(=O)NCc2ncccn2)cc1Cl [Avanafil] (20 µM) | 1.01 |
| C#CCN(C)CCCOc1ccc(Cl)cc1Cl [Clorgyline hydrochloride] (20 µM) | 0.971 |
| Cc1cc(-c2ccccc2)nnc1NCCN1CCOCC1 [Minaprine dihydrochloride] (20 µM) | 0.991 |
| c1ccc(CNc2ncnc3nc[nH]c23)cc1 [Aminopurine, 6-benzyl] (20 µM) | 0.932 |
| COc1cccc(N(C)C(=S)Oc2ccc3c(c2)CCCC3)n1 [Liranaftate] (20 µM) | 1.31 (active) |

| Structure (SMILES) | fold change of Tryptamine concentration |
| --- | --- |
| C=CCOc1ccccc1OCC(O)CNC(C)C (centres undefined) [Oxprenolol hydrochloride] (20 µM) | 1.05 |
| C[C@@H](O[C@H]1OCCN(Cc2n[nH]c(=O)[nH]2)[C@H]1c1ccc(F)cc1)c1cc(C(F)(F)F)cc(C(F)(F)F)c1 [Aprepitant] (20 µM) | 0.742 |
| CCOc1ccc(Cc2nccc3cc(OCC)c(OCC)cc23)cc1OCC [Ethaverine hydrochloride] (20 µM) | 0.935 |
| O=C(CCCCC(=O)Nc1c(I)cc(I)c(C(=O)O)c1I)Nc1c(I)cc(I)c(C(=O)O)c1I [Iodipamide] (20 µM) | 0.925 |
| NC(=O)c1cnccn1 [Pyrazinamide] (20 µM) | 0.958 |
| CCN(CC)CCOC(=O)c1ccc(N)cc1 [Procaine hydrochloride] (20 µM) | 1.04 |
| CCCCC(CC)CNC(=N)NC(=N)NCCCCCCNC(=N)NC(=N)NCC(CC)CCCC (centres undefined) [Alexidine dihydrochloride] (20 µM) | 0.0418 (active) |
| Cc1onc(-c2ccccc2)c1C(=O)N[C@@H]1C(=O)N2[C@@H]1SC(C)(C)[C@@H]2C(=O)O [Oxacillin sodium] (20 µM) | 0.0465 (active) |
| CC(=O)N[C@@H](CC(C)C)C(=O)O [N-Acetyl-L-leucine] (20 µM) | 1.03 |
| CC(C)CN(C[C@@H](O)[C@H](Cc1ccccc1)NC(=O)O[C@H]1CO[C@H]2OCC[C@H]21)S(=O)(=O)c1ccc(N)cc1 [Darunavir] (20 µM) | 0.863 |
| CN1CCc2cccc3c2[C@H]1Cc1ccc(O)c(O)c1-3 [R(-) Apomorphine hydrochloride hemihydrate] (20 µM) | 0.997 |
| CC(=O)OCC(=O)[C@@]1(O)[C@H](C)C[C@H]2[C@@H]3CCC4=CC(=O)C=C[C@]4(C)[C@@]3(F)[C@@H](O)C[C@@]21C [Dexamethasone acetate] (20 µM) | 1.01 |
| CN(C)CCC(c1ccc(Br)cc1)c1ccccn1 (centres undefined) [Brompheniramine maleate] (20 µM) | 1.1 |
| C#C[C@]1(O)CC[C@H]2[C@@H]3CCC4=C(CCC(=O)C4)[C@H]3CC[C@@]21C [Norethynodrel] (20 µM) | 1.03 |
| CN1CCN(CCCN2c3ccccc3Sc3ccc(S(=O)(=O)N(C)C)cc32)CC1 [Thioproperazine dimesylate] (20 µM) | 0.963 |
| CCN1/C(=C/C=C/C=C/c2sc3ccccc3[n+]2CC)Sc2ccccc21 [Dithiazanine iodide] (20 µM) | 0.749 (active) |
| O=C(O)/C=C/c1ccc(Cn2ccnc2)cc1 [Ozagrel hydrochloride] (20 µM) | 1.04 |
| C=CCOc1ccc(CC(=O)O)cc1Cl [Alclofenac] (20 µM) | 1.05 |
| CCCCc1nc(Cl)c(CO)n1Cc1ccc(-c2ccccc2-c2nnn[nH]2)cc1 [Losartan] (20 µM) | 1.05 |
